The target of test [1] is Luciferin 4-monooxygenase (Photinus pyralis) (UniProt P08659). Kind of test: qHTS assay to identify small molecule inhibitors of firefly luciferase (AID 1224835). Further: nearly all actives have a fitted effect of over 25% in size. The method, boiled down: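 Inhibition of purified Photinus luciferase is measured by luminescence. Substrate levels (D-luciferin, ATP) sit at their KM values. Each compound is tested in a concentration series.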
On the technique in general: Quantitative high-throughput screening tests each substance at several concentrations.

Test [2] can be described thus: qHTS assay to identify small molecule agonists of the constitutive androstane receptor (CAR) signaling pathway - cell viability counter screen (AID 1224836). Further: nearly all actives have a fitted effect of over 45% in size. Further: potency means the concentration at half of the fitted maximal effect. The method, boiled down:
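Multiplexed viability check: HepG2-CYP2B6-hCAR cells, 15-point compound dosing, 0.75 uM PK11195 final, 23 h at 37 C, CellTiter-Fluor fluorescence.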

Test [3] can be described thus: qHTS assay to identify small molecule antagonists of the constitutive androstane receptor (CAR) signaling pathway - cell viability counter screen (AID 1224837). Further: nearly all actives have a fitted effect of over 45% in size. Further: potency means the concentration at half of the fitted maximal effect. The method, boiled down: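 Counter screen run in HepG2-CYP2B6-hCAR cells: 4 hr settle, compound titration (15 concentrations) with 50 nM CITCO, 23 hr at 37 C/5% CO2, CellTiter-Fluor fluorescence.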
Test [4] is described as follows: qHTS assay to identify small molecule antagonists of the estrogen related receptor signaling pathway with the pleiotropic PPARgamma coactivator (PGC) from Tox21 10K library - cell viability counter screen (AID 1224840; active means well fitted cell-killing curve with a large enough effect in the repeat runs, not every such curve was filed as active; further: nearly all actives have a fitted effect of over 40% in size; further: potency means the concentration at half of the fitted maximal effect). The method, boiled down: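 Following seeding of 2,000 PGC/ERR cells/well and 6 hours' incubation, test compounds were delivered in DMSO. The plates then sat 17.5 hours at 37 C before a fluorogenic live-cell protease reagent (CellTiter-Fluor) was read after 30 min.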

A short description of test [5]: qHTS assay to identify small molecule antagonists of the estrogen related receptor signaling pathway with the pleiotropic PPARgamma coactivator (PGC) from Tox21 10K library (AID 1224841; call rule not given here; further: actives are mostly falling curves and most rising ones were filed inactive; nearly all actives have a fitted effect of over 50% in size; further: potency means the concentration at half of the fitted maximal effect). The method, boiled down: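 qHTS antagonist format: PGC/ERR cells, 2k/well, compound in DMSO by pin transfer after 6 h attachment, 18 h treatment at 37 C, One-Glo luminescence read at 30 min.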

Test [6] is described as follows: qHTS assay to identify small molecule agonists of the estrogen related receptor signaling pathway with the pleiotropic PPARgamma coactivator (PGC) from Tox21 10K library (AID 1224842). Further: nearly all actives have a fitted effect of over 15% in size. Put shortly: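 Luminescence from One-Glo (30 min, room temperature) measured after PGC/ERR cells had 18 h at 37 C with pinned compound (23 nL in DMSO). Cells had been seeded at 2,000 per well and pre-incubated 6 h.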

Test [7] can be described thus: qHTS assay to identify small molecule agonists of the hypoxia (HIF-1) signaling pathway - cell viability counter screen (AID 1224844; calls by dose curve; further: nearly all actives have a fitted effect of over 50% in size; further: potency means the concentration at half of the fitted maximal effect). The method, boiled down: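 Cells (HRE-bla ME-180, 2,000 per well) sat 5 hrs at 37C, got compound for 17 hrs, were read for CCF4-AM FRET, and were finally lysed with CellTiter-Glo for a 30 min room-temperature luminescence read.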
Test [8] in a line: qHTS assay to identify small molecule antagonists of the estrogen related receptor (ERR) signaling pathway from Tox21 library (AID 1224848). Further: nearly all actives have a fitted effect of over 50% in size. Further: potency means the concentration at half of the fitted maximal effect. The method, boiled down:
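Reading was by luminescence 30 min after ONE-Glo addition. Before that, ERR cells at 2,000 per well had rested 6 h at 37 C/5% CO2 and then received pin-tooled compounds in DMSO for 18 h at 37 C.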

The nature of test [9]: qHTS assay to identify small molecule agonists of the estrogen related receptor (ERR) signaling pathway from Tox21 library (AID 1224849; calls by dose curve; further: nearly all actives have a fitted effect of over 15% in size). Conditions: ERR reporter cell line, ONE-Glo luciferase, 18 h. Put shortly: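 Screening used an NTP-provided ERR luciferase cell line. Compounds in DMSO were added 6 h after seeding and left 18 h at 37 C before a 30 min ONE-Glo step and luminescence reading.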

The nature of test [10]: qHTS RealTime-Glo MT Cell Viability Assay in HepG2 cells - 24 hour (AID 1224867). Further: nearly all actives have a fitted effect of over 50% in size. Further: potency means the concentration at half of the fitted maximal effect. The method, boiled down:
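qHTS, HepG2, 600 cells/well, RealTime-Glo (NanoLuc + prosubstrate) added with cells; 5 h preincubation; DMSO compound addition; 37 C; luminescence at 0/8/16/24/32/40 h.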

A short description of test [11]: A CellTox Green Cytotoxicity Assay to monitor cytotoxicity in HEK293 cells - 0 hour (AID 1224869). Further: nearly all actives have a fitted effect of over 50% in size. Put shortly:
(§1)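 Fluorescence intensity, read at 0, 8, 16, 24, 32 and 40 h of compound treatment, reflected dye binding to DNA of dead HEK293 cells; compounds (23 nL, DMSO) were added 5 h after plating cells with reagent.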

Test [12] can be described thus: qHTS RealTime-Glo MT Cell Viability Assay in HepG2 cells - 40 hour (AID 1224870). Further: nearly all actives have a fitted effect of over 50% in size. Further: potency means the concentration at half of the fitted maximal effect. The method, boiled down:
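Real-time viability: cells seeded at 600 per well together with NanoLuc and cell-permeant prosubstrate, compounds added after 5 h incubation. Luminescence tracked at 0, 8, 16, 24, 32 and 40 h of exposure.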

Test [13] in a line: qHTS assay to identify small molecule agonists of H2AX (AID 1224845; active means well fitted activation curve with a large enough effect in the signal ratio in the repeat runs, not every such curve was filed as active; the % refers to the signal ratio; further: potency means the concentration at half of the fitted maximal effect). The method, boiled down: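 Phospho-H2AX Ser139 measured by HTRF (ex 320 nm; em 665 and 620 nm) after 24 hr antibody incubation. Compounds, 15 concentrations, 0.76% DMSO, were applied to CHO-K1 cells for 3hr at 37C before lysis.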
Test [14] in a line: qHTS RealTime-Glo MT Cell Viability Assay in HEK293 cells - 32 hour (AID 1224868). Further: nearly all actives have a fitted effect of over 50% in size. Further: potency means the concentration at half of the fitted maximal effect. The method, boiled down: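 Assay medium contained NanoLuc luciferase plus cell-permeant prosubstrate, added with HEK293 cells at 600 cells/well. After 5 h at 37 C/5% CO2 compounds were added; plates stayed at 37 C for 40 h with serial luminescence reads.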
Test [15] is described as follows: A CellTox Green Cytotoxicity Assay to monitor cytotoxicity in HEK293 cells - 40 hour (AID 1224871). Further: nearly all actives have a fitted effect of over 45% in size. Further: potency means the concentration at half of the fitted maximal effect. The method, boiled down:
as §1

The target of test [16] is Nuclear receptor subfamily 1 group I member 3 (Homo sapiens) (UniProt Q14994). Kind of test: qHTS assay to identify small molecule agonists of the constitutive androstane receptor (CAR) signaling pathway (AID 1224839). Further: nearly all actives have a fitted effect of over 15% in size. Further: potency means the concentration at half of the fitted maximal effect.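 On activation: HepG2 cells stably carrying human CAR and a CYP2B6 luciferase reporter.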 The method, boiled down:
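Using human hepatoma HepG2 cells engineered with hCAR and a CYP2B6-2.2kb reporter, 15-concentration compound series were incubated 24 h alongside PK11195 at 0.75 uM final, with luminescence quantified afterwards.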

Test [17] concerns the target Thyrotropin receptor (Homo sapiens) (UniProt P16473). Kind of test: qHTS assay to identify small molecule agonists of the thyroid stimulating hormone receptor (TSHR) signaling pathway (AID 1224843; calls by dose curve; further: nearly all actives have a fitted effect of over 45% in size). The method, boiled down:
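HEK293 cells stably bearing the thyrotropin receptor were plated at 800 cells/well and challenged with compound (30 min, RT). Accumulated cAMP was quantified via cAMP-d2 competing for cryptate-tagged antibody.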

Test [18] can be described thus: qHTS assay to identify small molecule agonists of H2AX - cell viability counter screen (AID 1224847; calls by dose curve; further: nearly all actives have a fitted effect of over 30% in size; further: potency means the concentration at half of the fitted maximal effect). Put shortly:
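After overnight plating of 1000 CHO-K1 cells per well, a 15-concentration compound series was applied for 3 hr at 37C. Luminescence from CellTiter-Glo, read following 30 min at room temperature, reflected cell viability.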

For test [19], the target named is Nuclear receptor subfamily 1 group I member 3 (Homo sapiens) (UniProt Q14994). Kind of test: qHTS assay to identify small molecule antagonists of the constitutive androstane receptor (CAR) signaling pathway (AID 1224838).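 Further: HepG2 cells stably expressing hCAR with CYP2B6 luciferase reporter stimulated by CITCO; nearly all actives have a fitted effect of over 40% in size.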 Further: potency means the concentration at half of the fitted maximal effect. Put shortly: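 Cell line: HepG2 double-stable for hCAR and CYP2B6-2.2kb reporter. Agonist: CITCO, 50 nM final. Compounds: 15 concentrations, 24 h, 37 C. Detection: ONE-Glo luminescence.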

Test [20] can be described thus: qHTS assay to identify small molecule agonists of the hypoxia (HIF-1) signaling pathway (AID 1224846; active means well fitted activation curve with a large enough effect in the signal ratio in the repeat runs, not every such curve was filed as active; the % refers to the signal ratio). Put shortly:
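A low-serum medium (0.5% dialyzed FBS) holding 2,000 HRE-bla ME-180 cells per well is preincubated for 5 hrs, dosed with compounds by pintool, and kept a further 17 hrs at 37C, 5% CO2 before CCF4-AM FRET detection of beta-lactamase.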

Where [21] appears, read: at 92.4 µM (top of the series) unless noted.

The structures appear in SMILES notation. Values joined by “and” are separate entries in the source; they are usually repeats but may differ in a detail not shown here. Equal entries are not always repeated. Records with an inconclusive call do not appear. Where a structure was tested more than once in an assay, its records may differ in their call. Active and inactive are the calls of the source. Unless noted, the call rests on the fitted dose curve; in most records, active means well fitted curve in the direction sought with a large enough effect in the repeat runs; inconclusive means weak or mixed curves; inactive means no such curve, though single readings can be large; an effect the other way counts as inactive or inconclusive.
On the % scale 0 is the no-effect control and ±100 the full control effect.

Sequence of Luciferin 4-monooxygenase (Photinus pyralis) (P08659 whole entry, looked up): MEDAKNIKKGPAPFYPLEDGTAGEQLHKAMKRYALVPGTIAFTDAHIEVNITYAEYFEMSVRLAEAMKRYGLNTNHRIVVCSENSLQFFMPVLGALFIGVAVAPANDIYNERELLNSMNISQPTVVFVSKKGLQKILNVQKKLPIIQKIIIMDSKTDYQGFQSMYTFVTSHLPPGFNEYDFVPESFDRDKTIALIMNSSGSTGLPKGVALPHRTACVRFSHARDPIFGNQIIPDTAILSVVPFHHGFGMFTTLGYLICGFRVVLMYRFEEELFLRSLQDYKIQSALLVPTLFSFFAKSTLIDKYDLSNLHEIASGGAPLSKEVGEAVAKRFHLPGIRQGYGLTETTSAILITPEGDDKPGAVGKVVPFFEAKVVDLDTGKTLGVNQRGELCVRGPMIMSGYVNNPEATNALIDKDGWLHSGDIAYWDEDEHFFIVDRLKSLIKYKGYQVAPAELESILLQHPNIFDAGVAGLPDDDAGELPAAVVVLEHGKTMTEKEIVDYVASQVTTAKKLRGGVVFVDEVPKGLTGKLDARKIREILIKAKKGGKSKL
Sequence of Nuclear receptor subfamily 1 group I member 3 (Homo sapiens) (Q14994 whole entry, looked up): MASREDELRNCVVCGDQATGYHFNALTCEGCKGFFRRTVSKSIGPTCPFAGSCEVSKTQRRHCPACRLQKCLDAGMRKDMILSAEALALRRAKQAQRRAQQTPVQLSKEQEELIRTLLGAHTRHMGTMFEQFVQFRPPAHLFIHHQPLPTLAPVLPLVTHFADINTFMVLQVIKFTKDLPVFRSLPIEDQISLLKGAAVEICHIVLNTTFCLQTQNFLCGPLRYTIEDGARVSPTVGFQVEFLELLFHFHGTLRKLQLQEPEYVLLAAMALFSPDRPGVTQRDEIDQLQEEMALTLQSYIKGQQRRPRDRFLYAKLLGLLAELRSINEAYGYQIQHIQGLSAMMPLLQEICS
Sequence of Thyrotropin receptor (Homo sapiens) (P16473 whole entry, looked up): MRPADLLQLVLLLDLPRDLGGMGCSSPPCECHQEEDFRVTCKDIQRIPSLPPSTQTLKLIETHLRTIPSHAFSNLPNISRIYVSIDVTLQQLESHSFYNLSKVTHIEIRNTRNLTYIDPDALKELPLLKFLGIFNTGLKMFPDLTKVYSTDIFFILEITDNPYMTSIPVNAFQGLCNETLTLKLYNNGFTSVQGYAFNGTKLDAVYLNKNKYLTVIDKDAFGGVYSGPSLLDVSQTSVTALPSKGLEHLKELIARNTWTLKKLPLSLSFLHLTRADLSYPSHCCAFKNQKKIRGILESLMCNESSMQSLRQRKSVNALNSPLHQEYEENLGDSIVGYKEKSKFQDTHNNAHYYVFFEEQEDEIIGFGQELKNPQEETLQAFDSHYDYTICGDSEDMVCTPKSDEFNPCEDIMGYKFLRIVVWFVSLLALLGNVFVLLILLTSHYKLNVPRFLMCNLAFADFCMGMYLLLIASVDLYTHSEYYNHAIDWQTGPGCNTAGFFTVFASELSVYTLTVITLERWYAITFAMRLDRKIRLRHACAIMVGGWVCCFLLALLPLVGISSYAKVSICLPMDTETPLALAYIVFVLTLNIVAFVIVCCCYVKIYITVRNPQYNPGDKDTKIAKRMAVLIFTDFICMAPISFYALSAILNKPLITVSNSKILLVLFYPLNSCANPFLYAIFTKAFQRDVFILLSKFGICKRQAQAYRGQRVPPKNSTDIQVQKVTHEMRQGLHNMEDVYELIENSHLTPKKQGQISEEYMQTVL

Consider `CN(Cc1cc(Br)cc(Br)c1N)C1CCCCC1`, for which the Potency entry in test [1], in [2], in [3], in [4], in [5] and in [6] was “inactive” in each case. In addition, the Potency result in test [7], in [8], in test [10], in test [11] and in test [12] was “inactive” in each case. Also, in test [9] (setting [21]), the activity change, positive = activation is -11.1% [at 42.5 µM] (inactive).

Consider `CC(C)N=C(N)/N=C(\N)Nc1ccc(Cl)cc1`, for which the Potency result in test [1], in [2], in [3], in [4], in [5] and in test [6] was “inactive” in each case. For the same molecule, the Potency result in test [7], in test [13], in test [10], in test [11] and in [15] was “inactive” throughout. Besides, the activity change, positive = activation in [9] (setting [21]) is -24.8% [at 42.5 µM] (inactive). Besides, the Potency in test [14] was 26.8 µM (active).

Take `CC1CCCNC1` (stereo unspecified): the Potency result in test [1], in [2], in test [3], in test [16], in test [4] and in test [17] was “inactive” throughout. Also, the Potency result in test [13], in test [18], in test [10], in test [14], in test [11] and in [12] was “inactive” throughout. Moreover, in test [15], the Potency entry is “inactive”.

`O=C(O)CC(=O)O`: the Potency entry in test [1], in test [2], in test [3], in test [19], in test [4] and in test [17] was “inactive” in each case. The Potency result in [7], in test [13], in test [18], in [10], in test [14] and in test [11] was “inactive” in each case. For the same molecule, the Potency entry in test [12] and in test [15] was “inactive” throughout. Also, the result in [20] was inactive.

In the case of `C[C@@]12C(=O)OC(=O)[C@]1(C)C1CCC2O1`, the Potency entry in test [1], in test [16], in [7], in test [11] and in test [15] was “inactive” each time. Further, the Potency in test [2] was 1.68 µM (active); in test [3], 1.33 µM (active); in [19], 0.668 µM (active); in test [10] it was 4.77 µM (active); in [14], 6.01 µM (active); in test [12] it was 1.69 µM (active).

`C=C(c1ccc(C(=O)O)cc1)c1cc2c(cc1C)C(C)(C)CCC2(C)C`: the Potency entry in [1], in test [2], in [3], in [10], in test [14] and in test [12] was “inactive” throughout. In addition, the Potency is 38.6 µM (active) and inactive in [16]; 61.1 µM (active) and inactive in test [4]; 21.7 µM (active) in [5]; 15.5 µM (active) and 16.9 µM (active) in [7]; 89.8 µM (active) in [13]; 101 µM (active) and inactive in test [18]. Further, the Potency in test [8] was 21.7 µM (active) and 23.7 µM (active); in test [15], 30.9 µM (active) and inactive. For the same molecule, the activity change, positive = activation was -34.6% (inactive) in test [9] (at 42.5 µM (top of the series)) and -63.5% (inactive) in test [9] (at 92.4 µM (top of the series)).

Turning to `COCC(=O)O[C@]1(CCN(C)CCCc2nc3ccccc3[nH]2)CCc2cc(F)ccc2[C@@H]1C(C)C`, the Potency entry in test [1], in test [16], in test [17] and in test [11] was “inactive” in each case. Besides, the Potency in test [3] was 29.8 µM (active); in [19], 29.8 µM (active); in test [4], 29.8 µM (active); in test [7], 16.9 µM (active); in test [13] it was 49.2 µM (active); in test [10], 13.4 µM (active). The Potency was 6.74 µM (active) in [14] and 19 µM (active) in [15].

On to `Clc1ccc(C(Cn2ccnc2)OCc2ccsc2Cl)c(Cl)c1` (stereo unspecified), for which the Potency entry in test [1], in [19], in test [6] and in test [7] was “inactive” in each case. Also, the Potency is 23.7 µM (active) in test [16], 18.8 µM (active) in test [5], 18.8 µM (active) in test [8] and 19 µM (active) in [14]. The activity change, positive = activation in test [9] (setting [21]) is -53.5% [at 42.5 µM] (inactive).

Values taken from PubChem BioAssay (Tox21).
